From PubChem BioAssay AID488846 (National Center for Advancing Translational Sciences (NCATS), 2010)
Calls of active or inactive are those of the source. Calls come from the whole dose curve; as a rule, active = well fitted curve in the direction sought with a large enough effect; inactive = no such curve, though single readings can be large or run the other way.

What follows are compounds tested against Alpha-galactosidase A (Homo sapiens) (UniProt P06280) (assay: qHTS Assay for Inhibitors and Activators of N370S glucocerebrosidase as a Potential Chaperone Treatment of Gaucher Disease: Alpha-Galactosidase Counterscreen for Probe SAR). Details: purified human alpha-galactosidase, 4-MU-alpha-Gal fluorescence.
Sequence of Alpha-galactosidase A (Homo sapiens) (P06280 whole entry, looked up): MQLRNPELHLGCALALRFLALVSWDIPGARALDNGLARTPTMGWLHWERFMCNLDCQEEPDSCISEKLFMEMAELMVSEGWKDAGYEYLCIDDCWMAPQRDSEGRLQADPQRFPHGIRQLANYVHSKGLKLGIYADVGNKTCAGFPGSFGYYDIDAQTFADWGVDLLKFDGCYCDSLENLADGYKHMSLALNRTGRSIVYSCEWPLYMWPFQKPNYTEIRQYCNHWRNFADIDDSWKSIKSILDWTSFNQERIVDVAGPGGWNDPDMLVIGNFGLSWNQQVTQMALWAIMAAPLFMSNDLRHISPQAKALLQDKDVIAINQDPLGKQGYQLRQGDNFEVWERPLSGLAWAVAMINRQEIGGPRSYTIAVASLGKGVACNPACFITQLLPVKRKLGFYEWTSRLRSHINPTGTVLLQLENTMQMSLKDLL
Text: NIH Chemical Genomics Center [NCGC] NIH Molecular Libraries Probe Production Centers Network [MLPCN] MLPCN Grant: MH086442-01 Assay Submitter (PI): Wei Zheng Glucocerebrosidase (GC) catalyzes the hydrolysis of beta-glucocerebroside to glucose and ceramide in lysosomes. Mutations in the glucocerebrosidase gene result in Gaucher disease, an autosomal recessive lysosomal storage disorder. Many of the mutations encountered in patients with Gaucher disease are missense alterations that may cause misfolding, decreased stability and/or mistrafficking of this lysosomal protein. […] These inhibitors include iminosugar analogs and three non-iminosugar inhibitors identified from a previous HTS of 62,000 compounds with the wild type recombinant enzyme. However, the enhancement of enzyme activity by the chaperone action of an enzyme inhibitor must be balanced against the direct inhibition of the enzyme. An enzyme activator could also function as a chaperone by binding to the enzyme and helping to correct its misfolding and mistrafficking. While activators for GC have not yet been identified, they may have better therapeutic potential than inhibitors. Therefore the discovery and development of chemical activators may provide a new strategy for the chaperone therapy. To characterize compound selectivity, selected hits from the primary screen were screened against purified alpha-galactosidase, a related sugar hydrolase. Alpha-galactosidase is a homodimeric glycoprotein that hydrolyzes the terminal alpha-galactosyl moieties from glycolipids and glycoproteins.
NCGC Assay Protocol Summary: This is a fluorogenic enzyme assay with 4-Methylumbelliferyl alpha-D-galactopyranoside as the substrate and human […] as the enzyme preparation. Upon the hydrolysis of this fluorogenic substrate, the resulting product, […]. 4-Methyllumbelliferone, can be excited at 365 nm and emits at 440 nm. This fluorescence which can be detected by a standard fluorescence plate reader. Data were normalized to the controls for basal activity (without enzyme) and 100% activity (with enzyme). In the AC50 values were determined from concentration-response data modeled with the standard Hill equation. Assay buffer: 50 mM citric acid (titrated with potassium phosphate to pH 4.5), 0.005% Tween-20, pH 4.5. (pH 4.5 is an optimal condition for this enzyme assay) 1536-well assay protocol for the human alpha-galactosidase: (1) Add 2 ul/well of enzyme (12 nM final) (2) Add 23 nL compounds in DMSO solution. The final titration was 0.7 nM to 77 uM. (3) Add 1 ul of substrate ([…]) (4) Incubate at room temperature for 20 min. (5) Add 2 ul stop solution (1M NaOH and 1M Glycine mixture, pH 10) (6) Detect the assay plate in a ViewLux plate reader (PerkinElmer) with Ex=365 nm and Em=440nm.
With O=C(NC1CCCCC1)c1cnn2c1NC(=C1CC1)C=C2C(F)F the max response was -4.62% (inactive). With C=C1C=C(C(F)F)n2ncc(C(=O)Nc3ccc(C(C)CC)cc3)c2N1 (stereo unspecified) the max response was -7.63% (inactive). In the case of C#Cc1ccc(NC(=O)c2cnn3c(C)cc(C)nc23)cc1, the max response was -7.39% (inactive). For O=C(Nc1ccc2c(c1)CCC2)c1cnn2c1NC(=C1CC1)C=C2C(F)F, the max response was -2.77% (inactive). In the case of O=C(Nc1ccccc1Sc1ccccc1)c1cnn2c1NC(=C1CC1)C=C2C(F)(F)F, the max response was -8.17% (inactive). O=C(Nc1ccccc1Sc1ccccc1)c1cnn2c1NC(=C1CC1)C=C2C(F)F was tested, and the max response was -8.53% (inactive).
